Source: the supplement of paper PMC13380429

System: Vero E6 infected with SARS-CoV-2
Test: inhibition of SARS-CoV-2 cytopathic effect; higher = more antiviral protection, active = above 15
Conditions: 48 h

Measured: inhibition of SARS-CoV-2 cytopathic effect

CC(C)(CC(=O)N1CCCC1)NCC(=O)N1C[C@@H](F)C[C@H]1C#N
inactive: 1 nM 1.83% | 8.33 nM 0.33% | 100 nM -0.99% | 833.33 nM -1.3% | 10000 nM -0.94%

COc1c(-c2ccc3cc(NS(C)(=O)=O)ccc3c2)cc(-n2ccc(=O)[nH]c2=O)cc1C(C)(C)C [dasabuvir]
inactive: 1 nM 1.02% | 8.33 nM -0.41% | 100 nM 0.27% | 833.33 nM 1.41% | 10000 nM 2.61%

O=C(O)CCNc1cc(N2CCc3ccccc3CC2)nc(-c2cccnc2)n1
inactive: 1 nM 0.26% | 8.33 nM 0.62% | 100 nM 1.71% | 833.33 nM 0.35% | 10000 nM -0.17%

COc1cc(C(=S)N2CCOCC2)cc(OC)c1OC [sulmetozine]
inactive: 1 nM -6.81% | 8.33 nM -0.82% | 100 nM 1.75% | 833.33 nM -0.02% | 10000 nM 2.55%

Cn1c(-c2ccccc2)nnc1S(C)(=O)=O
inactive: 1 nM 2.45% | 8.33 nM -0.41% | 100 nM 0.33% | 833.33 nM -0.57% | 10000 nM 2.92%

NC(CO)C(=O)NNCc1ccc(O)c(O)c1O (stereo not given) [benserazide]
inactive: 1 nM -1.48% | 8.33 nM 3.19% | 100 nM 2.6% | 833.33 nM -3.13% | 10000 nM -4.67%

CC(C)=CCC/C(C)=C/CC/C(C)=C/CCC(=O)OC/C=C(\C)CCC=C(C)C [geranyl-farnesylacetate]
inactive: 1 nM -0.32% | 8.33 nM 0.94% | 100 nM -2.76% | 833.33 nM 0.87% | 10000 nM 1.54%
